# Screens as filed in PubChem.
# RORg inh – blocks mouse ROR gamma transcriptional activity; P51450; Drosophila S2 Gal4-RORgamma UAS-luciferase reporter, 20 h; Potency, µM (series often up to 53.6 µM), most hits filed as inhibitors; 310,000 compounds, 5.4% hits; AID 2551; further: nearly all actives have a fitted effect of over 60% in size
# Target sequence (P51450 whole entry, looked up, the tested form may be a part): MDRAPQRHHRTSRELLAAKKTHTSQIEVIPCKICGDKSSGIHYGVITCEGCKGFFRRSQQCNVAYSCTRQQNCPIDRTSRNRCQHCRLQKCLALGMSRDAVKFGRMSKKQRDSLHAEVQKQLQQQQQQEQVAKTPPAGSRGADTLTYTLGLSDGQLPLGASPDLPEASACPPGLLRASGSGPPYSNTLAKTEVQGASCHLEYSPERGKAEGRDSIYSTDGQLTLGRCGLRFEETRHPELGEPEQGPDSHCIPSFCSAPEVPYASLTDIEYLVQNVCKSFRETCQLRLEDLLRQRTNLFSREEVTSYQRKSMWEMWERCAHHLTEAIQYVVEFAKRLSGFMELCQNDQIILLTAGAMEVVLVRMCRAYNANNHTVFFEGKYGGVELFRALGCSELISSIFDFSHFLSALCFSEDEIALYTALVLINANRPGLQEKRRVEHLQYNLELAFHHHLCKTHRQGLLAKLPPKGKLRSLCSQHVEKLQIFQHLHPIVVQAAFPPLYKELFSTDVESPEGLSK
#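 Using a luciferase readout, inhibitors were identified by reduced reporter activity in Drosophila cells coexpressing a copper-inducible Gal4–ROR gamma fusion and UAS-driven Photinus luciferase, incubated 20 hr after 700 uM copper sulfate.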
# PLK1 PBD inh – blocks phosphopeptide binding to human PLK1 polo-box domain. P53350. Plk1 PBD binding of FITC phosphopeptide, fluorescence polarization. Potency, µM, hits mostly inhibitors. 360,000 compounds, 2.8% hits; further: series mostly up to about 57 µM; nearly all actives have a fitted effect of over 65% in size
# Gal4-VP16 FLuc – Gal4-VP16 reporter inhibition counter-screen | Drosophila S2 Gal4-VP16 UAS-luciferase, luminescence, 20 h | Potency, µM (doses to about 53.6 µM), actives largely listed as inhibitors | 310,000 compounds, 3.5% hits;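 further: Gal4-VP16 expression switched on by copper sulfate through the metallothionein promoter; nearly all actives have a fitted effect of over 50% in size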
# ALDH1A1 block – blocks purified human ALDH1A1 activity; P00352; Purified ALDH1A1, NADH fluorescence, propionaldehyde substrate; Potency, µM (doses to about 75.3 µM), usual class: inhibitors; 220,000 compounds, 7.3% hits; active means well fitted inhibition curve with a large enough effect, not every such curve was filed as active; inconclusive means small, poorly fitted or top-dose-only effect, or another doubt; inactive means no such curve, though single readings can be large or run the other way
# Sfp PPTase inh – Sfp phosphopantetheinyl transferase inhibition. Biochemical Sfp PPTase activity, qHTS. Potency, µM, most hits filed as inhibitors. 310,000 compounds, 3.5% hits. AID 1490;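 further: the enzyme is Sfp with the accession as filed and its product quenches rhodamine fluorescence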
#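 Fluorescence-quenching assay with 15 nM Sfp, 5 uM rhodamine-CoA and 12.5 uM BHQ-2-labelled ybbR peptide in pH 7.6 Hepes/MgCl2 buffer. Enzyme was pre-incubated with compound for 15 min at room temperature. Rate was taken from the 30-min fluorescence change (525/598 nm).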
# A number is an active result; n = inactive; u = inconclusive; x = no result given; ! = not active in a repeat; [ ] = dose if it differs, or a comment. This is a sample that favours compounds with a hit; in the whole collection about 12% have one here. Unless noted, the call rests on the fitted dose curve; in most records, active means well fitted curve in the direction sought with a large enough effect; inconclusive means small, poorly fitted or top-dose-only effect, or another doubt; inactive means no such curve, though single readings can be large; an effect the other way counts as inactive or inconclusive.
SMILES,RORg inh,PLK1 PBD inh,Gal4-VP16 FLuc,ALDH1A1 block,Sfp PPTase inh
O=C(O)CCSc1ccc([N+](=O)[O-])cc1[N+](=O)[O-],n,11.9µM,n[10 µM],u,44.7µM
O=c1c(-c2ccc(Cl)cc2)nc2cnc(N3CCNCC3)nc2n1Cc1cccs1,n,x,u,u,28.2µM
COc1ccc(NC(=O)/C(C#N)=C/c2ccc(-c3ccccc3C(=O)O)o2)cc1,n,n,n,x,n
C[C@@]12CCC(=O)C=C1CC[C@H]1[C@H]3CC[C@](O)(C(=O)CO)[C@]3(C)CC(=O)[C@@H]12,n,x,n,n,n
Cc1ccc(-c2nn(C)c(=O)c3ccccc23)cc1CNC(=O)CSc1nc2ccccc2o1,n,27µM!,n,n,n
COc1ccc(C(=O)NCc2nnc(SCC(=O)c3ccccc3)n2C)cc1,n,n,n,n,n
CCn1c(SCc2ccc(Cl)cc2)nnc1-c1ccccc1,u,27µM,n,n,n
COc1ccccc1N(Cc1ccccc1)S(=O)(=O)c1cccc(C(=O)N2CCCCC2)c1,x,n,x,x,x
COc1ccc(C(=O)NNC(=O)C2CCCO2)cc1 (configuration not stated),n,27µM,n,x,n
COCCN1C(=O)C(O)=C(C(=O)c2cccs2)C1c1ccccc1 (configuration not stated),n,n,n,n,n
CCOc1ccc(C(=O)O/N=C(\N)c2ccccn2)cc1,4.5µM,n,10µM,x,n
Cc1cccc(NC(=S)NCCc2ccccn2)c1,u,n,u,x,n
CC(C)OC(=O)C1=C(N)N2C(=O)CSC2=C(C(=O)OC(C)C)C1,10µM,n,n,u,n
COc1ccccc1NCC(=O)N/N=C/c1c(O)ccc2ccccc12,0.89µM,n,2.8µM,x,n
COc1ccc(Cl)cc1Cn1c(C)c(C(=O)NCc2cccc([N+](=O)[O-])c2)sc1=O,x,n,x,x,x
COc1cc2c(C(=O)N3CCN(C4CCCCC4)CC3)cn(CC(C)C)c(=O)c2cc1OC,n,n,n,22µM,n
CNC(=O)[C@H](C)/C=C(\c1cccnc1)C(NC(=O)OCc1ccccc1)c1ccc(C(=O)OC)cc1 (some centres not stated),n,x,n,n,n
COc1cccc(/C=C2/C(=O)NN(c3ccccc3)C2=O)c1,n,5.3µM,n,x,u
CCN(CC)C(=O)CSc1ncnc2c1nnn2-c1ccc(F)cc1,n,n,n,u,n
CCCn1nc(C(=O)Nc2nc3ccccc3[nH]2)c2ccccc2c1=O,13µM,n,20µM,u,u
COc1cc(OCc2ccccc2)c(CC(=O)O)c([N+](=O)[O-])c1,x,n,x,x,x
Nc1cc(N)nc(SCC(=O)N2CCN(C(=O)c3ccco3)CC2)n1,n,n,n,u,n
Cc1ccc(S(=O)(=O)Nc2ccc3cc([N+](=O)[O-])ccc3c2[N+](=O)[O-])cc1,x,24µM,x,x,x
CCCc1nc2c(sc3nc4c(cc32)COC(C)(C)C4)c(=O)n1CCN(C)C,n,n,n,u,n
Cc1ccccc1-c1nc(-c2cccnc2)no1,n,n,n,n,n
SMILES,RORg inh,PLK1 PBD inh,Gal4-VP16 FLuc,ALDH1A1 block,Sfp PPTase inh
O=C(COc1cccc2ccccc12)NNC(=O)c1cnccn1,13µM,n,u,n,n
c1ccc(-c2nnsc2-c2ccccc2)cc1,n,n,n,x,n
C=CCn1c(=O)c2c(nc(Br)n2Cc2ccccc2Cl)n(C)c1=O,n,30µM,n,n,n
OCCN(Cc1ccccc1)C(=S)Nc1ccc(F)cc1,n,n,n,n,n
Cc1cc(C(=O)N2CCC2(C)C(=O)NS(=O)(=O)c2cccc(OC(F)F)c2)nn1C (configuration not stated),x,n,x,x,x
CN(C)c1ccc(NC(=S)c2ccc3ccccc3n2)cc1,6.3µM,1.1µM,u,x,7.1µM
COc1ccc(C(=O)Nc2ccccc2C(=O)N/N=C/c2ccco2)cc1,2µM,n,10µM,u,n
Cn1cc(Br)c(C(=O)NC(=S)N2CCN(c3ccccn3)CC2)n1,3.98µM,n,12.6µM,n,u
Cc1cc(N2CCN(C(=O)c3ccco3)CC2)nc(-c2ccccc2)n1,n,n,n,6.3µM,n
CCOc1ccc(Cc2noc3c2C(=O)CCC3)cc1OCC,n,n,n,n,n
Nc1ncnc2c1nc(Br)n2[C@@H]1O[C@H]2COP(=O)(O)O[C@@H]2[C@@H]1O,n,x,n,n,n
COc1ccc(O)cc1CN1CCN(c2ncc(Cc3ccccc3)cn2)CC1,x,n,x,x,x
O=C1OC2(CCCCC2)OC(=O)C1=CNc1nc2ccccc2s1,n,n,n,11.2µM,n
Cn1c(SCC(=O)Nc2ncc(C(F)(F)F)cc2Cl)nnc1-c1ccc(Cl)cc1,10µM,n,11µM,n,n
O=C(Oc1c(CN2CCOCC2)cc(Cl)c2cccnc12)c1cccs1,1.41µM,n,1µM,u,n
COc1ccc(/C=C2/SC(=S)N(c3ccc(S(=O)(=O)Nc4nccs4)cc3)C2=O)cc1,u,u,u,x,n
CCCc1nc2sc3c(c2c(=O)n1NC(=O)c1ccco1)CC(C)(C)OC3,n,n,n,u,n
O=C(NCc1ccco1)c1ccc2c(c1)C(=O)N(Cc1ccccc1)C2=O,u,n,n,13µM,u
COCCOC(=O)c1c(C)n(C)c2ccc(OC(=O)c3c(OC)cccc3OC)cc12,n,9.5µM,n,x,28µM
CCCCC(=O)N(C)c1c(C)nc2ccc(C(=O)NCCN(C)C)cn12,x,n,x,x,x
COc1cccc(C=NNc2nnc(NN=Cc3cccc(OC)c3OC)c3ccccc23)c1OC,x,n,x,x,x
CCc1ccc(-n2nnnc2SCC(=O)Nc2ccc(NC(C)=O)cc2)cc1,u,n,n,x,n
CCOC(=O)C1=C(C)N(c2ccc(OC)cc2)C(=O)/C1=C\c1ccc(O)c(OCC)c1,u,n,u,x,20µM
CC(C)C[C@@H](C(=O)N[C@@H](Cc1c[nH]c2ccccc12)C(N)=O)N1C[C@]2(CCCN2C(=O)[C@H](Cc2ccccc2)NC(=O)[C@H](Cc2ccccc2)NC(=O)[C@H](CCC(N)=O)NC(=O)[C@H](CCC(N)=O)NC(=O)[C@@H]2CCCN2C(=O)[C@H](CCCCN)NC(=O)[C@@H]2CCCN2C(=O)[C@@H](N)CCCNC(=N)N)CC1=O,n,x,n,x,n
CCc1cc(/C(Cc2ccccn2)=N\Nc2ccccc2)c(O)cc1O,n,n,n,7.9µM,n
SMILES,RORg inh,PLK1 PBD inh,Gal4-VP16 FLuc,ALDH1A1 block,Sfp PPTase inh
O=C(O)c1cccc(N/N=C/C2=C(Cl)c3cc(Cl)ccc3SC2)c1,n,21µM,n,20µM,n
CC(C)[C@H](CN(N=O)[C@@H](Cc1ccccc1)CN(C)N=O)N(CCc1ccccc1)N=O,n,n,n,n,n
Cc1ccc(NC(=O)Nc2nnc(-c3ccccc3)o2)cc1,n,n,n,n,n
CN(C)c1ncc2nc(-c3cccs3)c(=O)n(CCC#N)c2n1,n,x,n,u,n
Cc1cc(NC(=O)c2ccccc2)n(-c2nc3ccccc3[nH]2)n1,1µM,n,2.82µM,u,n
CCn1c(=O)c([N+](=O)[O-])c(NCCc2ccccc2)c2ccccc21,n,n,n[0.365 µM],u,n
Cc1cc(C(=O)N/N=C2\CC(=O)CC(C)(C)C2)c(C)n1-c1ccccc1,n,n,u,u,n
COc1ccc(Br)cc1/C=C/C(=O)c1ccc(NC(C)=O)cc1,5µM,n,10µM,n,n
NC(=O)c1ccc(NC(=O)COC(=O)c2c3c(nc4ccccc24)/C(=C\c2cccs2)CCC3)cc1,4.5µM,n,5µM,u,n
N=C1C(c2ccccc2)=C(O)CN1c1cccc(S(N)(=O)=O)c1,n[10 µM],n,n,n,n
COc1cccc(-c2c(C(=O)N/N=C(\C)c3ccc(Cl)s3)nnn2-c2nonc2N)c1,n,n,10µM,x,n
CCCCN1C(=O)C2Cc3c([nH]c4ccccc34)CN2C1=S (configuration not stated),u,n,u,u,56.2µM
Oc1cccc(/C=N/N(Cc2ccccc2)c2ccccc2)c1,n,n,n,n,n
